PMC4336329 (PLoS ONE, 2015)
Among all 310,000 compounds or so, about 14,000 (4.5%) showed an effect of 50% or more. The effect is printed as a negative number. The list comes from a sample in which strong results are over-represented; it also holds similar structures and randomly drawn compounds.

Biological target: human ether-à-go-go-related gene (hERG) potassium channel (human, UniProt Q12809)
Test: primary screen, population patch clamp on CHO cells stably expressing hERG; higher = less effect of the substance
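Further: peak tail current of the secondary pulse compared with the same well before compound.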

Chain of human ether-à-go-go-related gene (hERG) potassium channel (Q12809 whole entry, looked up): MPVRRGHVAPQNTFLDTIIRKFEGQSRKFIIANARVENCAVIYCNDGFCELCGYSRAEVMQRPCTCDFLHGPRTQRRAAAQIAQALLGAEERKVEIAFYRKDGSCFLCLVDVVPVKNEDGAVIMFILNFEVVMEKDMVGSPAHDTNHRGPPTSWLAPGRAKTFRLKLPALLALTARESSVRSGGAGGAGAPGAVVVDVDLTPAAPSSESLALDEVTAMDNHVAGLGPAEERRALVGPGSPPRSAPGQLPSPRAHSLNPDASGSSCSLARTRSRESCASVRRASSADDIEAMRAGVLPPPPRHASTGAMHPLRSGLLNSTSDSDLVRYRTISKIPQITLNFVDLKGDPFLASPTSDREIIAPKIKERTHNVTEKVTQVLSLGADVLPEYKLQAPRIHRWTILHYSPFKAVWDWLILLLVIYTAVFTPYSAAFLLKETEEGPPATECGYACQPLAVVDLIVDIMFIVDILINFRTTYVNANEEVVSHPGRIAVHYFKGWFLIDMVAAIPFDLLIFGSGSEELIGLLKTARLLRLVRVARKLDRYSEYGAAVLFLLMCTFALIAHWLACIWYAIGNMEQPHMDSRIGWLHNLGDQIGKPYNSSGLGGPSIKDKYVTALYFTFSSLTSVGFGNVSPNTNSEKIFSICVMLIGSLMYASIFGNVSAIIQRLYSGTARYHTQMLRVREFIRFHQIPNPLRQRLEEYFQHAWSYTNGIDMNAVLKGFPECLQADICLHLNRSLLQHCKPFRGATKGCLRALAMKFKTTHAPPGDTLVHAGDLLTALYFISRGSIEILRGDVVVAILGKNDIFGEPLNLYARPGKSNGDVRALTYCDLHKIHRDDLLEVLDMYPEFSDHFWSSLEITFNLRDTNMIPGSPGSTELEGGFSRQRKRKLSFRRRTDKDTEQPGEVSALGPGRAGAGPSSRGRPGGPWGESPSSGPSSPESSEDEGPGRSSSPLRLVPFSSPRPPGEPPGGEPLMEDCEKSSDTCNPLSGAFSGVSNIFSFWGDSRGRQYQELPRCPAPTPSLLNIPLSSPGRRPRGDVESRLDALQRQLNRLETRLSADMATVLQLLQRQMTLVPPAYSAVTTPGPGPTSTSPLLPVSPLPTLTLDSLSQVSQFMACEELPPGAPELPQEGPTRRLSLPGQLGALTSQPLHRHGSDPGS

| SMILES | hERG current change (%, negative = inhibition) at 10uM |
| --- | --- |
| O=C(c1cc(C2CC2)on1)N1CCN(c2ccccc2)CC1 | -14.1% |
| O=C(CSc1nncn1-c1ccccc1)N1CCCC1 | 2.66% |
| O=C(Nc1ccc(S(=O)(=O)Nc2nccs2)cc1)C1CC(=O)N(c2ccc(Cl)cc2)C1 (centres unmarked) | 0.55% |
| COc1ccc(CCC(C)NCc2ccc(Cl)c(Cl)c2)cc1 (centres unmarked) | -53.7% |
| CC(=O)N1CCN=C1SCc1ccccc1 | 19.1% |
| c1cn(CCCNc2ncnc3nc[nH]c23)cn1 | 8.93% |
| Cc1ccc(OCc2cc(C(=O)N3CCC(Oc4cccnc4)CC3)no2)cc1C | -56.7% |
| CC(C)CN1CCN(Cc2ccc(Oc3ncccn3)cc2)CC1CCO (centres unmarked) | -28.5% |
| O=c1c2ccccc2c(C=NCCCN2CCOCC2)c(O)n1Cc1ccccc1 | -47.7% |
| Cc1nnc(SCC(=O)NCC2CCCO2)n1-c1ccccc1 (centres unmarked) | -4.28% |
| CCOc1cccc(=O)c2c(C)n(Cc3ccco3)c(C)c12 | -11.5% |
| CCCCn1c(SCC(=O)NC(C)CC)nc2ccc(N3CCOCC3)cc2c1=O (centres unmarked) | -12.8% |
| COc1ccccc1C1CCN(Cc2ccccc2)CC1 | -34.5% |
| O=C(c1cccc(C(=O)N2CCN(c3ccccc3F)CC2)n1)N1CCN(c2ccccc2F)CC1 | -28.3% |
| Cc1ccc(-c2nnc3sc(-c4ccncc4)nn23)cc1 | -41.4% |
| COc1ccccc1NC(=O)COC(=O)CC(C)(C)CC1=NS(=O)(=O)c2ccccc2N1 | -69.9% |
| CC(CNC(=O)c1cc(COc2c(F)cccc2F)on1)Oc1cccnc1 (centres unmarked) | -18.6% |
| COc1ccc(/C=C(\NC(=O)c2ccc([N+](=O)[O-])cc2)C(=O)NCCCN2CCOCC2)cc1 | -77% |
| O=C(CNC(=O)c1ccco1)OCc1ccc(C(=O)c2ccccc2)cc1 | -69.2% |
| Nc1nc2n(n1)C(c1ccco1)CC(c1ccc(Cl)c(Cl)c1)N2 (centres unmarked) | -31.4% |
| O=C(c1ccncc1)N1CCN(CCc2ccccc2)CC1 | -50.8% |

| SMILES | hERG current change (%, negative = inhibition) at 10uM |
| --- | --- |
| Cl.c1ccc(OCCN2C3=NCCN3c3ccccc32)cc1 | -73.3% |
| Cc1cccc(Oc2coc3cc(OC(=O)c4cncc(Br)c4)ccc3c2=O)c1 | -5.03% |
| COc1ccc(CCNC(C)CCc2ccc(OC)cc2)cc1 (centres unmarked) | -13% |
| CCOc1ccccc1N1CCN(C(=O)NCc2ccc(Cl)cc2)CC1 | -14.6% |
| Cc1c(NC(=O)C(C)N(c2ccccc2)S(C)(=O)=O)c(=O)n(-c2ccccc2)n1C (centres unmarked) | 18.7% |
| O=C(COc1ccccc1)Nc1nonc1NC(=O)COc1ccccc1 | -12.8% |
| COc1ccc(NC(=O)N2CCc3ccccc3C2)cc1OC | 11.3% |
| Cc1cccc(NC(=S)NC2CC3CCCC(C2)N3Cc2ccco2)c1 (centres unmarked) | -21.7% |
| O=C(CN(C1CCCCC1)S(=O)(=O)c1ccc(Cl)cc1)NCc1ccncc1 | -69.8% |
| Cl.O=C(CCN1CCCC1)Nc1ccccc1 | 4.69% |
| Cc1cc(C)c2sc(N(CCCN(C)C)C(=O)c3ccc(S(=O)(=O)N(C)C4CCCCC4)cc3)nc2c1.Cl | -81.4% |
| O=C(Nc1cccc(C(=O)N2CCN(Cc3ccccc3)CC2)c1)c1ccccc1 | -16.7% |
| CCCCc1cc(=O)oc2cc(C)cc(OCC(=O)NCc3cccnc3)c12 | -54.1% |
| CCOC(=O)C1CCN(C(=O)c2ccc(OC)cc2OC)CC1 | -25.5% |
| CC(c1ccccc1)C1C(C#N)=C(N)OC2=C1C(=O)CC(C)(C)C2 (centres unmarked) | -56.9% |
| Cc1cccc(NS(=O)(=O)c2cc(Cl)ccc2Cl)n1 | 22.2% |
| CC(C(=O)Nc1ccc(Cl)cc1Cl)N1CC=C(c2ccccc2)CC1 (centres unmarked) | -28.1% |
| CC(C)C[C@H](CO)Nc1nc(N(C)c2cccc(Cl)c2)c2ncn(C(C)C)c2n1 | -7.87% |
| CSC(=Nc1ccccc1)Nc1ccccc1 | -15.8% |
| O=C(Nc1cccc([N+](=O)[O-])c1)C1COc2ccccc2O1 (centres unmarked) | -86.3% |
| O=C(CN(Cc1ccccc1F)C(=O)c1csnn1)NCc1ccc2c(c1)OCO2 | -22% |

| SMILES | hERG current change (%, negative = inhibition) at 10uM |
| --- | --- |
| O=C(COC(=O)c1cccc([N+](=O)[O-])c1)NCC1CCCO1 (centres unmarked) | 8.06% |
| Cl.Fc1ccc(-c2ccc(CNCc3ccccn3)o2)cc1Cl | -34.9% |
| CS(=O)(=O)c1ccc(NCCc2ccccn2)c([N+](=O)[O-])c1 | -22.7% |
| CC(=O)Nc1ccc(CN2CCCC(C(=O)c3ccc(C(F)(F)F)cc3)C2)cc1 (centres unmarked) | -77.3% |
| COc1ccc(-n2nnnc2/C(=C/N(C)C)C(=O)c2ccccc2)cc1 | -4.92% |
| COc1cccc(-n2c(COc3ccccc3C)nnc2SCC(=O)O)c1 | 1.56% |
| Cc1cc(C)c2nc(N3CCC(C(=O)NCCN4CCOCC4)CC3)sc2c1 | -10.5% |
| CCOC(=O)CSc1nc(N)cc(=O)[nH]1 | 7.78% |
| CCOC(=O)C(Sc1nnc2c3ccccc3n(CC)c2n1)C(=O)OCC | -28.7% |
| CCCCn1c(CCCNC(=O)CC)nc2ccccc21 | -37.3% |
| COc1ccc([N+](=O)[O-])cc1N(CC(O)CN1CCCCC1)S(=O)(=O)c1ccccc1 (centres unmarked) | -11.2% |
| O=C1CSC(=S)N1Cc1cccnc1 | -2.25% |
| CN(C)CCc1nn[nH]n1 | -0.456% |
| COc1ccc(OC)c(N2C(=O)CC(Cc3ccc(C)cc3)C2=O)c1 (centres unmarked) | -2.87% |
| CC(C)(C)c1cnnn1-c1ccc(NC(=O)c2ccc3c(c2)OCO3)cc1 | -17.4% |
| O=C(C(=O)N1CCOCC1)c1cn(Cc2ccc(F)cc2)c2ccccc12 | -32% |
| O=C(CN(Cc1ccco1)C(=O)CNS(=O)(=O)c1ccc(F)cc1)NCc1ccccc1 | -28.4% |
| COc1cccc(CCNC(=O)CC2C(=O)NCCN2Cc2ccc(C)o2)c1 (centres unmarked) | 15.7% |
| CCOC(=O)C1(Cc2ccc(OC)cc2)CCN(C(=O)CCN2CCCC2=O)CC1 | -3.22% |
| COc1cccc2sc(N(CCCN(C)C)C(=O)c3ccc(S(=O)(=O)N4CCc5ccccc5C4)cc3)nc12.Cl | 3.58% |
| Cc1ccc(-n2c(O)c(C=NCCN3CCNCC3)c(=O)[nH]c2=S)cc1 | 22% |

| SMILES | hERG current change (%, negative = inhibition) at 10uM |
| --- | --- |
| O=[N+]([O-])c1cccc(Nc2c3ccccc3nc3ccccc23)c1 | -11.5% |
| Cc1ccccc1NC(=O)C1CCN(c2cc(-c3ccccc3)nc3ncnn23)CC1 | -8.86% |
| CCn1c(SCC(=O)Nc2ccc(NC(=O)c3ccco3)cc2)nnc1-c1cccs1 | 11.9% |
| CN1CCCC(CC2Oc3ccccc3Sc3ccccc32)C1.O=C(O)C(=O)O (centres unmarked) | -67% |
| COc1cccc(CNCc2ccc(OC)cc2OC)c1.O=C(O)C(=O)O | -14.1% |
| Cc1cn(C)c(=O)n(C)c1=O | 4.46% |
| CC(C)(C)c1cc(NC(=O)C2CCCO2)no1 (centres unmarked) | 11.6% |
| COc1ccc(C(=O)CSc2nnc(CN3CCCC3)n2-c2ccc(F)cc2)c(OC)c1 | -23% |
| COCCSc1ccccc1C(=O)Nc1ccc([N+](=O)[O-])cc1OC | -39.9% |
| NC(=S)N/N=C/c1cn(-c2ccccc2)nc1-c1cccnc1 | 11.8% |
| CC(=O)c1ccc2c(c1)C1C(Cl)C(Sc3ccccc3[N+](=O)[O-])CC1C(C(=O)O)N2 (centres unmarked) | -20.8% |
| COc1ccc(OCc2nnc(SCC(=O)Nc3cccc(C(C)=O)c3)o2)cc1 | 4.32% |
| CCCNC(=O)C1CCN(c2nc(C)cc(C)n2)CC1 | 0.749% |
| O=C(O)CCCC(=O)OCCCCc1cccs1 | -2.23% |
| CCC(=O)N1CCc2cc(S(=O)(=O)N3CCN(C(=O)c4ccco4)CC3)ccc21 | -21.8% |
| CN1CCN(c2ccc(Cl)cc2NC(=O)c2ccc(S(=O)(=O)N(C)C)cc2)CC1 | 1.58% |
| Cc1cc(-c2ccccc2)nc(N2CCN(c3ccccn3)CC2)n1 | 1.11% |
| Cc1ccc(C(=O)N/C(=C/c2ccc(-c3cccc([N+](=O)[O-])c3)o2)C(=O)NCCCN(C)C)cc1 | -80% |
| CCOC(=O)COc1coc(CN2CCN(c3ccccc3)CC2)cc1=O | 9.43% |
| Cc1ccc(CN2CCN(Cc3cnn(-c4ccc(F)cc4)c3)CC2CCO)o1 (centres unmarked) | -56.1% |
